# High-throughput results (PubChem BioAssay)
# PfM18AAP inh: PfM18AAP enzyme inhibition | recombinant PfM18AAP, H-Glu-NHMec fluorogenic cleavage | inhibition, % at 7.35 µM | 290,000 compounds, 1.2% hits;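 active means inhibition above the campaign mean inhibition over all tested compounds plus 3 SD, cut at about 28% in these data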;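 further: 0% = plate median of test compound wells and 100% = 2 mM ZnCl2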
# HDAC3 inh: human HDAC3 inhibition | O15379 | recombinant HDAC3, fluorogenic peptide/trypsin coupled, fluorescence | inhibition, % at 8.3 µM | 320,000 compounds, 0.15% hits; in the data active means inhibition above about 26%, passing the limit was not always enough; inconclusive means no clear call, values can overlap the other calls
# G6PDH CS: L. mesenteroides G6PDH inhibition counter-screen; inhibition, % at 5 µM; Purified L. mesenteroides G6PDH, diaphorase/resazurin coupled fluorescence, 45 min; 200,000 compounds, 0.12% hits; in the data active means inhibition above about 50%
# PHOSPHO1 block: inhibitors of human PHOSPHO1 phosphatase. recombinant PHOSPHO1, absorbance phosphatase assay. inhibition, % at 13.3 µM. 290,000 compounds, 1.1% hits. AID 1565; in the data active means inhibition above about 60%
# p97 inhibitor: blocks human p97 ATPase activity; 220,000 compounds, 0.42% hits; inhibition, % at 8 µM; P55072; recombinant p97 ATPase, Kinase-Glo ATP luminescence, 3 h; in the data active means inhibition above about 15%;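 further: 0% = DMSO vehicle and 100% = wells lacking enzyme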
# Target sequence (P55072 whole entry, looked up): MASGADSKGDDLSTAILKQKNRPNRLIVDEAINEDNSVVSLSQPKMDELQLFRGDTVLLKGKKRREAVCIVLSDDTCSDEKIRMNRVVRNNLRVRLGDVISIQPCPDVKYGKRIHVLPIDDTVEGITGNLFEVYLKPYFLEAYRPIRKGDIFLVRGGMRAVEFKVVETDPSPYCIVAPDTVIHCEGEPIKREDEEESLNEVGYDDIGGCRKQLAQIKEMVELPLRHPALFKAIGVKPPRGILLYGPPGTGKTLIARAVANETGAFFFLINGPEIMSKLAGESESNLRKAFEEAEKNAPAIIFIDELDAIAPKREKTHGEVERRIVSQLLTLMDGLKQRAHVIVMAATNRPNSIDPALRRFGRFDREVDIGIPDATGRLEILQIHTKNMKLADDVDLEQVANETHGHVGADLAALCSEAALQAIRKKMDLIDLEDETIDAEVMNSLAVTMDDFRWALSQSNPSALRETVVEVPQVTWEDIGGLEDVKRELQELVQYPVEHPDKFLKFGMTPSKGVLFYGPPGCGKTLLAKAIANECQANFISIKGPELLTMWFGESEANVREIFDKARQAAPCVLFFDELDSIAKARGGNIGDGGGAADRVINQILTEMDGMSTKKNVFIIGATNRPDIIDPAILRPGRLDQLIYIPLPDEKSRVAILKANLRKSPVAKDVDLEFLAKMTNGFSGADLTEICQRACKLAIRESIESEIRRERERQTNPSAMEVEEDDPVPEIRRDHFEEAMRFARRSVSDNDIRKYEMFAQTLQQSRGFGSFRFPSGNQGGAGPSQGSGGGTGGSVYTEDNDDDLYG
# UBC9 SUMO inh: inhibitors of human SUMOylation (UBC9) | inhibition, % at 35 µM | P63279 | 290,000 compounds, 0.36% hits | HTRF SUMOylation assay, SAE1/SAE2 + UBC9, in vitro; in the data active means inhibition above about 50%, passing the limit was not always enough; inconclusive means no clear call, values can overlap the other calls
# * = called active by the depositor; ? = inconclusive; nt = no result given. Compounds with a hit are over-represented: about 2.5% of the library has one in this group of screens.
SMILES,PfM18AAP inh,HDAC3 inh,G6PDH CS,PHOSPHO1 block,p97 inhibitor,UBC9 SUMO inh
NC(=O)c1ccc(-c2ccc(Br)cc2)o1,-11,2,8,9,0,13
CCOC(=O)CC(=O)CSc1nnc(Cn2c(=O)sc3ccccc32)n1C,10,3,3,71*,14,-5
Cn1ncc2c(NNC(=O)c3ccc(Cl)c(Cl)c3)ncnc21,13,-1,-11,-8,-2,-32
CC(=O)Nc1ccc(S(=O)(=O)NC2(C(F)(F)F)NC(=O)N(c3ccc(C)cc3)C2=O)cc1 (configuration not stated),-3,-11,nt,42,nt,10
CC1(C)Cc2c(C#N)c(N)sc(=S)c2CS1,17,1,12,101*,8,7
COCCn1c(N)c(C(=O)NCC2CCCO2)c2nc3ccccc3nc21 (configuration not stated),0,-92,28,2,-4,91*
O=C1CSC(=S)N1c1ccc(F)cc1,-7,1,nt,16,nt,21
CN(C)c1ccc(/C=N/NC(=O)c2ccc(CN3C(=O)c4cccc5cccc3c45)cc2)cc1,-1,1,-23,-4,7,11
Cc1ccc(C(=O)OC(C)C(=O)NC(C)CCc2ccccc2)o1 (configuration not stated),nt,2,nt,nt,nt,nt
Clc1ccc2ccc3cccnc3c2n1,1,10,nt,61*,nt,-2
O=C(NCSc1ccnc(SCNC(=O)c2ccccc2)n1)c1ccccc1,38*,2,0,-1,0,5
Cc1ccc(NC(=S)NNC(=O)c2ccccc2OC(F)F)cc1,4,0,0,86*,6,3
CCN1CCN(c2cc(C)nc(-c3ccccc3O)n2)CC1,1,0,nt,15,-2,6
CCc1ccc(O)c(N=Cc2ccccc2O)c1,24,2,16,-39,6,9
COC(=O)CS(=O)(=O)c1nnc([C@H](Cc2ccccc2)NC(=O)OC(C)(C)C)o1,-40,55*,-15,7,6,8
COC(=O)c1c(N)sc(Cc2ccccc2)c1C,5,4,15,32,3,4
Cc1sc(NC(=O)c2ccccc2)c(C(=O)c2ccccc2)c1C,32*,3,-15,3,-1,10
CC(=O)OCCn1c2nc(=O)[nH]c(=O)c-2nc2cc(C)c(C)cc21,-91,3,nt,-32,-7,60*
COc1ccc(CN2CCN(C(=O)c3cccs3)CC2)cc1Br,29*,2,7,24,2,24
CCN(C1CCS(=O)(=O)C1)S(=O)(=O)c1ccc2ccccc2c1 (configuration not stated),nt,-3,nt,nt,nt,nt
Cc1nc2ccc(NC(=S)NCCCO)cc2nc1C,5,-7,56*,35,4,47
Cc1ccc(NC2=C(N3CCCCC3)C(=O)c3ccccc3C2=O)cc1,-3,2,56*,21,-1,21
O=[N+]([O-])c1cccc(Oc2cnccn2)c1,-4,-1,nt,15,nt,-2
COc1ccccc1NC(=O)CSC(N)=O,-29,63*,0,12,-5,16
Oc1ccc(C2=CSC3=NCCN23)cc1O,55*,0,nt,nt,nt,-1
SMILES,PfM18AAP inh,HDAC3 inh,G6PDH CS,PHOSPHO1 block,p97 inhibitor,UBC9 SUMO inh
COc1ccc(-c2n[nH]c(=S)n2C2CCCCC2)cc1,-8,-2,1,100*,2,10
N#CCSc1nc2ccccc2c(=O)n1CC1CCCC1,-2,3,15,26,4,17
CCCC(=Nc1ccccc1)C1=C(O)C(C(=O)OC)C(C)(C)CC1=O (configuration not stated),-5,20,16,29,1,38
CCOC(=O)C1CC(c2ccc(Cl)cc2)=NNC1=O (configuration not stated),1,-4,4,61*,5,-4
O=C(CSc1nnc(Nc2ccccc2F)s1)NCc1ccco1,13,nt,6,87*,2,12
Cc1cc(S(=O)(=O)N2CCOCC2)ccc1OCC(=O)NCc1ccccn1,-2,4,nt,20,nt,0
COCCCn1c(C(=O)N2CCOCC2)cc2c(=O)n3ccccc3nc21,2,-120,nt,23,nt,52*
CCN(CC1CCCN(CCc2cccc(OC)c2)C1)C(=O)c1ccoc1 (configuration not stated),-2,11,nt,36,nt,4
CN(C(=O)COC(=O)/C=C/c1ccc(C(F)(F)F)cc1)C1CCS(=O)(=O)C1 (configuration not stated),-1,-5,nt,24,nt,10
COc1ccc(C(=O)Nc2ccnn2C2CCN(C(=O)c3cc(C)on3)CC2)cc1,3,1,nt,14,nt,-14
CCOC(=O)N1CCc2c(sc(NC(=O)CN3CCOCC3)c2C#N)C1,-7,1,nt,3,9,3
CN(C(=O)C1CCN(S(=O)(=O)c2ccccc2)CC1)c1c(N)n(Cc2ccccc2)c(=O)[nH]c1=O,nt,-1,nt,nt,nt,nt
COc1cc(OC)c(C2CC(=O)N3CN(c4ccccc4C)CSC3=C2C#N)cc1OC (configuration not stated),43*,2,7,11,4,24
Cc1ccc[n+](/C(C(=S)NCc2ccco2)=C(/[O-])c2ccccc2Cl)c1,7,2,3,97*,-4,16
O=C(O)CC/C(=N\Nc1ccc([N+](=O)[O-])cc1S(=O)(=O)N1CCOCC1)c1cccs1,30*,nt,nt,40,5,10
Brc1ccc(-c2csc(NNC3=NCCCCC3)n2)cc1,2,5,-1,88*,8,-23
CCn1c(SCC(=O)c2[nH]c(C)c(C(C)=O)c2C)nnc1-c1ccccc1,-2,3,-1,75*,-7,27
Nc1ccc(-c2nc3ccc(N)cc3[nH]2)cc1,22,-245,5,42,6,66*
COCCN=c1scc(-c2ccccc2)n1/N=C/c1c[nH]c2ccccc12,-2,-2,-16,-11,5,-28
O=C(C[n+]1cccc(CNC(=O)c2ccc(OC(F)F)cc2)c1)c1ccccc1,-4,-10,6,61*,3,10
C=CCNC(=O)Cn1nnc(-c2ccc(-c3ccc(OC)cc3)cc2)n1,8,-7,nt,39,nt,-4
Cc1cc2occ(CC(=O)N(C)CC(=O)Nc3ccc(F)cc3)c2cc1C,nt,6,nt,nt,nt,nt
O=C(NNC(=O)C1CC(c2cccnc2)=NO1)Nc1ccccc1F (configuration not stated),4,-4,5,65*,0,3
CCCN(C(=O)C(C)Oc1cccc(Cl)c1)c1c(N)n(Cc2ccccc2)c(=O)[nH]c1=O (configuration not stated),-2,0,nt,53,nt,-6
